Data: PubChem BioAssay (NCI)
Values joined by “and” are separate entries in the source; they are usually repeats but may differ in a detail not shown here. Identical values can stand only once. The panel holds about 83,000 compounds, 20% with a hit somewhere; the sample as a whole holds those more often.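 Percent growth is the endpoint: 0 to 100 indicates growth inhibition (40 means 60% inhibition), 0 means no net growth, and negative values indicate cell death.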 Active and inactive are the calls of the source. How the source made its calls: active means growth percent below 10; inactive means the rest.

What was measured:
Experiment in all cases: NCI-60 one-dose screen, 48 h (100 = growth as untreated, 0 = no growth, -100 = all killed)
Conditions in all cases: 10 µM unless noted
HCT-15 colon = system: HCT-15 colon
SNB-75 CNS = system: SNB-75 CNS
SNB-19 CNS = system: SNB-19 CNS
U251 CNS = system: U251 CNS
PC-3 prostate = system: PC-3 prostate
SK-MEL-5 melanoma = system: SK-MEL-5 melanoma
UACC-62 melanoma = system: UACC-62 melanoma
LOX IMVI melanoma = system: LOX IMVI melanoma
SK-MEL-28 melanoma = system: SK-MEL-28 melanoma
SK-MEL-2 melanoma = system: SK-MEL-2 melanoma
EKVX NSCLC = system: EKVX NSCLC
SN12C renal = system: SN12C renal
UO-31 renal = system: UO-31 renal
TK-10 renal = system: TK-10 renal
ACHN renal = system: ACHN renal
CAKI-1 renal = system: CAKI-1 renal
A498 renal = system: A498 renal
CCRF-CEM leukemia = system: CCRF-CEM leukemia
MOLT-4 leukemia = system: MOLT-4 leukemia
HT29 colon = system: HT29 colon

| SMILES | growth (HCT-15 colon) | growth (SNB-75 CNS) | growth (SNB-19 CNS) | growth (U251 CNS) | growth (PC-3 prostate) | growth (SK-MEL-5 melanoma) | growth (UACC-62 melanoma) | growth (LOX IMVI melanoma) | growth (SK-MEL-28 melanoma) | growth (SK-MEL-2 melanoma) | growth (EKVX NSCLC) | growth (SN12C renal) | growth (UO-31 renal) | growth (TK-10 renal) | growth (ACHN renal) | growth (CAKI-1 renal) | growth (A498 renal) | growth (CCRF-CEM leukemia) | growth (MOLT-4 leukemia) | growth (HT29 colon) |
| --- | --- | --- | --- | --- | --- | --- | --- | --- | --- | --- | --- | --- | --- | --- | --- | --- | --- | --- | --- | --- |
| CCN(CC)CCOc1ccc2c(c1)C(=O)c1cc(OCCN(CC)CC)ccc1-2 | 78.2% (inactive) and 39% (inactive) | 74.9% (inactive) and 67.1% (inactive) | 83.9% (inactive) and 75.7% (inactive) | 53.6% (inactive) and 61.3% (inactive) | 70.6% (inactive) and 35.9% (inactive) | 95% (inactive) and 95.5% (inactive) | 105% (inactive) and 103% (inactive) | 52.3% (inactive) and 37.3% (inactive) | 123% (inactive) and 108% (inactive) | 114% (inactive) and 95.4% (inactive) | 90.5% (inactive) and 59% (inactive) | 73.2% (inactive) and 61.6% (inactive) | 59.6% (inactive) and 4.32% (active) | 75.8% (inactive) and 78.1% (inactive) | 46.7% (inactive) | 85.7% (inactive) | 73.9% (inactive) and 90.8% (inactive) | 55.1% (inactive) | 50.5% (inactive) and -16.2% (active) | – |
| Cc1nnc(NC/C=C/c2ccccc2)s1 | 98.3% (inactive) and 104% (inactive) | 86.3% (inactive) and 103% (inactive) | 108% (inactive) and 113% (inactive) | 97.8% (inactive) | 94% (inactive) and 99.5% (inactive) | 101% (inactive) and 102% (inactive) | 104% (inactive) | 96.1% (inactive) and 97.5% (inactive) | 104% (inactive) and 103% (inactive) | 122% (inactive) | 101% (inactive) | 105% (inactive) and 108% (inactive) | 87.1% (inactive) and 91.2% (inactive) | 96.4% (inactive) and 111% (inactive) | 103% (inactive) and 112% (inactive) | 112% (inactive) | 96.1% (inactive) | 113% (inactive) | 92.8% (inactive) and 111% (inactive) | – |
| Fc1ccccc1Nc1n[nH]c(=S)s1 | 98.3% (inactive) | 101% (inactive) | – | 101% (inactive) | 106% (inactive) | 101% (inactive) | 95.3% (inactive) | 128% (inactive) | 102% (inactive) | 116% (inactive) | 136% (inactive) | 99.9% (inactive) | – | 115% (inactive) | 110% (inactive) | 113% (inactive) | 94.6% (inactive) | -60% (active) | 114% (inactive) | 103% (inactive) |
| Cc1nn(-c2ccc(Cl)cc2)c2ncnc(N/N=C/c3ccccc3O)c12 | 31.9% (inactive) and 27.1% (inactive) | -15.1% (active) and 35.9% (inactive) | 29.6% (inactive) and 23.7% (inactive) | 13% (inactive) and 11.8% (inactive) | 41.6% (inactive) and 28.1% (inactive) | -62.4% (active) and -60.4% (active) | 13.5% (inactive) and -37.1% (active) | 35.1% (inactive) and 7.4% (active) | 25.2% (inactive) and 14.5% (inactive) | 12.3% (inactive) and 36% (inactive) | 38.1% (inactive) and 5.43% (active) | 23.1% (inactive) and 4.76% (active) | – | 16.4% (inactive) and 36.7% (inactive) | – | 13.5% (inactive) and 5.47% (active) | 78.5% (inactive) and 69.6% (inactive) | 6.41% (active) and -2.4% (active) | 9.43% (active) and 6.36% (active) | – |
| CC1CCCc2sc3nc(NNC(=O)c4cnccn4)n(-c4ccccc4)c(=O)c3c21 (stereo not given) | 26.4% (inactive) and 24.6% (inactive) | 36.4% (inactive) and 2.93% (active) | 25.8% (inactive) and 21.6% (inactive) | 4.39% (active) and 8.03% (active) | 30% (inactive) and 27.4% (inactive) | -38.3% (active) and -65.9% (active) | -33.9% (active) and -8.57% (active) | 0.839% (active) and 2.01% (active) | 11.7% (inactive) and 27.4% (inactive) | 11.3% (inactive) and 25.1% (inactive) | 14.8% (inactive) and 7.14% (active) | – | – | 30.3% (inactive) and 37.9% (inactive) | 8.58% (active) and 19.9% (inactive) | 5.81% (active) and 0.832% (active) | – | 3.85% (active) and 0.781% (active) | 5.36% (active) and 10.6% (inactive) | – |
| O=[N+]([O-])c1ccccc1N(S(=O)(=O)c1ccccc1)S(=O)(=O)c1ccccc1 | 105% (inactive) and 90.4% (inactive) | 96.2% (inactive) | 107% (inactive) and 98.6% (inactive) | 91.5% (inactive) and 87.8% (inactive) | 80.3% (inactive) and 77.7% (inactive) | 110% (inactive) | 76.1% (inactive) and 66% (inactive) | 98.7% (inactive) and 84.7% (inactive) | 115% (inactive) and 111% (inactive) | 106% (inactive) | 102% (inactive) and 85.1% (inactive) | 102% (inactive) and 99.2% (inactive) | 86.7% (inactive) and 67% (inactive) | 93.3% (inactive) and 97.1% (inactive) | 102% (inactive) and 93.4% (inactive) | 79.4% (inactive) and 56.3% (inactive) | 86.9% (inactive) and 98.6% (inactive) | 53.7% (inactive) and 105% (inactive) | -13.5% (active) and 103% (inactive) | – |
| CCN(CC)CCCC(C)Nc1ccnc2cc(Oc3ccccc3)ccc12 (stereo not given) | 52.7% (inactive) and 54.5% (inactive) | 62.9% (inactive) and 99.8% (inactive) | 83.5% (inactive) and 94.5% (inactive) | 56.5% (inactive) and 60.4% (inactive) | 61.9% (inactive) and 67.7% (inactive) | -87.1% (active) and 79.6% (inactive) | 60.9% (inactive) and 92.8% (inactive) | 22.2% (inactive) and 39.3% (inactive) | 1.01% (active) and 85.5% (inactive) | 115% (inactive) | 83.7% (inactive) and 74.9% (inactive) | 71.2% (inactive) and 74.4% (inactive) | – | 91.3% (inactive) | 73.6% (inactive) and 80.6% (inactive) | 68.8% (inactive) | 59.1% (inactive) and 55.4% (inactive) | 65.5% (inactive) and 56% (inactive) | 65.1% (inactive) and 80.7% (inactive) | – |
| CN1CCN(C2CCN(C(=O)Nc3cc(Oc4ccc(NC(=O)C5(C(=O)Nc6ccc(F)cc6)CC5)c(F)c4)ccn3)CC2)CC1 | -14.8% (active) and 93.5% (inactive) | -77.5% (active) and 77.2% (inactive) | 3.95% (active) and 115% (inactive) | -86.3% (active) and 98.1% (inactive) | -12.3% (active) and 86.1% (inactive) | -98% (active) and 80.1% (inactive) | -78% (active) and 70.7% (inactive) | -88.3% (active) and 93.1% (inactive) | -91.6% (active) and 94.3% (inactive) | 81.3% (inactive) | 3.24% (active) and 99.4% (inactive) | -55.1% (active) and 50.6% (inactive) | -61.7% (active) and 92.4% (inactive) | -47.9% (active) and 98.4% (inactive) | -3.96% (active) and 53.5% (inactive) | -34.8% (active) and 44.8% (inactive) | -68.6% (active) and 92.8% (inactive) | 0.274% (active) and 101% (inactive) | -10.9% (active) and 86.6% (inactive) | – |
